# An excerpt weighted towards active compounds, which were near 19% of everything screened.
# HT1080 IDH1KD tx = toxicity to HT-1080 IDH1 knockdown cells (counter line) | actives 2% (n = 360,000) | HT-1080 IDH1 knockdown viability, ATP luminescence, 48 h | Potency, µM (highest dose often 46.1 µM), without a hit: top-dose activity, negative = toxicity, most hits filed as cytotoxic;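 also: potency is read from the fitted curve at half-maximal effect; 0% = DMSO wells and -100% = cell-free medium wells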
#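 HT-1080-IDH1KD cells (IDH1 knocked down), 750/well in RPMI with 5% FBS, treated with compound 48 h at 37 degrees C. Viability by CellTiter-Glo luminescence, normalised to DMSO and no-cell wells; concentration-response curves classed.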
# IL-1B inflam inh = inhibitors of inflammasome signaling (IL-1 beta secretion) | THP-1 LPS/ATP IL-1B secretion, AlphaLISA, 16 h; hits give low values | activity change, % at 57.5 µM | actives 4.7% (n = 360,000) | AID 743279; in the data active = activity change below about -50%; inconclusive = mostly about -30% to -49%
#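 Secreted IL-1B measured by AlphaLISA bead assay after 16 h compound exposure of THP-1 cells; compounds (final up to 57.5 uM) added 1 h before LPS (250 ng/mL) and ATP (1.25 mM) stimulation; lower signal means less secretion.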
# uPA generation = blocks generation of uPA at the cell surface; cell surface uPA generation assay, qHTS; Potency, µM (doses to about 38.3 µM), for inactives: at the top dose activity change, negative = inhibition, usual class: inhibitors; actives 0.31% (n = 330,000); AID 540303; active = well fitted inhibition curve with a large enough effect; inconclusive = small, poorly fitted or top-dose-only effect; inactive = no such curve, though single readings can be large or run the other way; tested in mouse RAW 264.7 cells; also: potency is read from the fitted curve at half-maximal effect; nearly all actives have a fitted effect of over 55% in size
# TDP1 cell noCPT = qHTS for Inhibitors of human tyrosyl-DNA phosphodiesterase 1 (TDP1): qHTS in cells in absence of CPT. DT40 Tdp1-/- hTDP1 cells, no CPT, ATP luminescence, 48 h. actives 15% (n = 420,000). Potency, µM (doses to about 46.2 µM), for inactives: at the highest dose activity change, negative = growth inhibition, hits mostly inhibitors. AID 686978, 2013; also: potency is read from the fitted curve at half-maximal effect; nearly all actives have a fitted effect of over 55% in size
#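 Growth kinetics read by CellTiter-Glo luminescence after ≥48 hr at 37 °C. Cells: DT40 Tdp1-/- stably carrying human TDP1, 400 per well, compound exposure in the absence of CPT (DMSO vehicle).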
# HT1080-NT tox = kills 2HG-producing HT-1080-NT fibrosarcoma cells; AID 686970; Potency, µM (top dose mostly 46.1 µM), for inactives: at the highest dose activity, negative = less viability, usual class: cytotoxic; HT-1080-NT fibrosarcoma viability, CellTiter-Glo ATP luminescence, 48 h; actives 1.6% (n = 360,000);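 also: NT is the 2HG producing partner of a matched IDH1 knockdown line; potency is read from the fitted curve at half-maximal effect; 0% = DMSO-treated cells and -100% = media-only wells without cells; nearly all actives have a fitted effect of over 55% in size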
#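 Compounds were tested in concentration-response format on HT-1080-NT cells for 48 hours at 37 degrees C. Cell viability came from CellTiter-Glo luminescence; curves were classified by r2, response magnitude and activity.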
# TDP1 cell CPT = growth inhibition of DT40 Tdp1-/-;hTDP1 cells with camptothecin (screen for TDP1 inhibitors) | Potency, µM (doses to about 46.2 µM), inactives show top-dose activity change, negative = growth inhibition, most hits filed as inhibitors | AID 686979 | chicken DT40 Tdp1-/-;hTDP1 cells + 20 nM CPT, ATP luminescence, 48 h | actives 12% (n = 420,000); also: potency is read from the fitted curve at half-maximal effect; nearly all actives have a fitted effect of over 55% in size
#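 Cell growth measured by CellTiter-Glo luminescence after a minimum 48 h, 37 C compound exposure with 20 nM CPT in Tdp1-knockout DT40 cells stably expressing hTDP1, seeded 400/well; qHTS titration format.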
# Active calls of the source: *; i = inactive; ? = inconclusive; . = no result given; ! = not confirmed by another sample. Unless noted, calls follow the shape of the dose curve; as a rule, active = well fitted curve in the direction sought with a large enough effect; inconclusive = small, poorly fitted or top-dose-only effect, or another doubt; inactive = no such curve, though single readings can be large; an effect the other way counts as inactive or inconclusive. Unless noted, % is scaled to controls: 0 for no effect and ±100 for the full control effect.
SMILES,HT1080 IDH1KD tx,IL-1B inflam inh,uPA generation,TDP1 cell noCPT,HT1080-NT tox,TDP1 cell CPT
CC(=O)C1=C(c2ccc(Br)cc2)C(=O)c2ccccc2C1=O,13µM*,-97*,-10%,1.5µM*,13µM*,1.3µM*
COc1c(Br)cc(Br)cc1/C=N/NC(=O)c1ccncc1,1%,75,4%,?,1%,?
Cc1nc2c(C)cccc2cc1C(=O)N/N=C/c1ccc(O)cc1,?,-9,-11%,?,?,29µM*
CCOC(=O)CNC(=O)c1cc2c(=O)oc3ccccc3c2s1,.,.,.,-4%,.,-2%
CCOC(=O)c1ccccc1NC(=O)COC(=O)c1cc([N+](=O)[O-])ccc1N1CCOCC1,-15%,?,-7%,6.5µM*,-6%,?
COc1ccc(-c2c(C#N)c(C)nc3c2C(=O)c2ccccc2-3)cc1,-3%,0,-16%,-17%,-2%,-17%
O=C(Nc1ccc([N+](=O)[O-])cc1)C(Cc1ccccc1)N1C(=O)c2cccc3cccc(c23)C1=O (stereo not drawn),-27%,55,1%,5.2µM*,?,?
COc1ccc(N=C(C)C2=C(O)c3ccccc3C2=O)cc1,-2%,1,?,?,6%,23µM*
CCn1c(-c2ccccc2SC)n[nH]c1=S,7%,-8,-5%,16µM*,1%,15%
O=C(Nc1ccnn1C1CCN(C(=O)c2cccc(C(F)(F)F)c2)CC1)C1CC1,22%,i,1%,-18%,6%,-11%
O=C(COC(=O)/C=C/c1cccc(Br)c1)Nc1ccc(Cl)cn1,0%,31,.,-17%,-2%,-7%
Cc1ccc2nc(SCc3nc(-c4ccc(Cl)cc4)no3)[nH]c2c1,.,.,.,23µM*,.,16µM*
COc1ccc(CCNc2nc(-c3ccncc3)cs2)cc1OC,-20%,-21,2%,?,-14%,21µM*
Cc1ccc(CN2C(=O)c3ccccc3C2c2nnnn2C(C)C)cc1 (stereo not drawn),13%,16,.,-27%,9%,-6%
CN(C)CCC(=O)N1C/C(=C/c2ccccc2)C(=O)/C(=C\c2ccccc2)C1,0.58µM*,-100*,-7%,1.8µM*,?,1.8µM*
Cc1ccc2c(=O)cc(C(=O)Nc3ccc(S(=O)(=O)N(C)c4ccccc4)cc3)oc2c1C,.,.,.,-6%,.,2%
CC1CCN(C(C)C(=O)Nc2ccccc2-c2ccccc2)CC1 (stereo not drawn),-15%,0,9%,?,-25%,?
CCOC(=O)c1cnc2c(C)cc(C)cc2c1Nc1cccc(C(=O)O)c1,.,.,.,15µM*,.,13µM*
Cn1cc(C=CC(=O)O)c2nccnc21,16%,45,.,6%,0%,-4%
CCOC(=O)c1c(-n2c(C)cc(C=O)c2C)sc2c1CCCC2,?,-56*,.,?,-22%,16µM*
COC(=O)c1cc(S(=O)(=O)N2CCN(c3ccc(C)cc3C)CC2)cn1C,.,.,.,-30%,.,?
Cc1oc(=O)c(NC(=O)c2cccc(Cl)c2)cc1C(=O)c1ccccc1,?,?,-11%,21µM*,?,29µM*
CC(C)OCCCn1c(=O)c2ccccc2n2c(CCC(=O)NC3CCN(Cc4ccccc4)CC3)nnc12,1%,-51*,-5%,-25%,10%,?
CCc1ccccc1NC(=O)c1ccccc1Sc1ccc([N+](=O)[O-])cc1Cl,?,-55*,?,?,-9%,?
CC1CCN(S(=O)(=O)c2cccc(C(=O)Nc3ccccc3)c2)CC1,-15%,-54*,.,?,-11%,-4%
SMILES,HT1080 IDH1KD tx,IL-1B inflam inh,uPA generation,TDP1 cell noCPT,HT1080-NT tox,TDP1 cell CPT
CCC(C)n1c(SCC(=O)Nc2cc(C(C)(C)C)nn2-c2ccccc2)nc2ccccc2c1=O (stereo not drawn),-22%,-29,-18%,26µM*,-23%,?
COc1cccc(CNC(=O)c2ccc(C3SCCS3)cc2)c1,8%,12,-7%,?,1%,?
CC(=O)Nc1cccc(-c2ccnc3c2CC(C)(C(=O)Nc2cccc(OC(F)(F)F)c2)O3)c1 (stereo not drawn),?,13,.,?,9.2µM*,?
CN1C(C(=O)NCc2cccc(Br)c2)CC2Cn3c(nc4cc(Cl)c(Cl)cc43)C21 (stereo not drawn),-2%,-8,5%,?,0%,-27%
Cc1ccc2c(c1)c1c(n2CC(O)CNC(CO)(CO)CO)CCCC1 (stereo not drawn),-22%,-26,11%,-27%,-7%,?
S=C(Nc1ccc(Br)cc1)NC1CCCC1,-9%,-62*,-2%,21µM*,-10%,?
Cc1ccc(S(=O)(=O)c2nc(S(C)(=O)=O)sc2N2CCCCCC2)cc1,-5%,-54*,-11%,-1%,0%,-25%
CC(=O)N1CCN(C(=O)CCc2nc3ccccc3c(=O)[nH]2)CC1,9%,9,.,8%,-2%,?
CCN(CC)c1ccc(NC(=O)CN2CCN(CC(=O)Nc3ccccc3OC)CC2)cc1,-9%,-7,-3%,?,-10%,23µM*
CN(C)c1ccc(/C=C/c2ccncc2)cc1,-1%,0,-2%,26µM*!,-1%,-2%
O=C(Nc1cccc(C(F)(F)F)c1)Nc1ccon1,-1%,24,-8%,?,0%,-27%
CCCN(CCC)CCCNC(=O)c1nn(C)c2c1CS(=O)(=O)c1ccccc1-2,.,.,.,-3%,.,8%
O=C(COc1ccc2c(-c3ccccc3)cc(=O)oc2c1)Nc1ccc(CN2CCOCC2)cc1,-2%,-11,-16%,?,5%,21µM*
COc1ccc(Cl)cc1NC(=O)CN(C)C(=O)c1cn2ccccc2n1,?,41,11µM*,?,-30%,?
CC(C(=O)NC(N)=O)N1C(=O)NC(c2ccccc2)(c2ccccc2)C1=O (stereo not drawn),2%,17,-3%,-2%,6%,-1%
O=c1c2ccccc2oc2c1ccc1ccccc12,7%,19,?,?,13%,?
